Compound activity (PubChem BioAssay)
This is a sample that favours compounds with a hit; in the whole collection about 4.8% have one here.
hgDAF-12 ag – hgDAF-12 agonism, primary luciferase screen. HEK293 GAL4-hgDAF12 UAS-luciferase reporter, agonist luminescence; normalized to butyrate control. activation, % at 6.8 µM. 370,000 compounds, 1.8% hits. AID 687014;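 active = activation above a cutoff set at the mean of all screened compounds plus 3 SD, cut at about 10% in these data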;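 also: 0% = DMSO wells and 100% = sodium butyrate wells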
DAX1 inh-1 – inhibits human nuclear receptor DAX1 | P51843 | HEK293 Gal4-DAX1 luciferase reporter, luminescence | inhibition, % at 6.75 µM | 340,000 compounds, 0.99% hits | AID 504766;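 active = inhibition above the mean over all tested compounds plus 3 SD, cut at about 4.2% in these data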;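 also: 0% = DAX1-transfected cells with DMSO and 100% = empty-vector control cells with DMSO; inhibition shows as a rise in luminescence from relieved DAX1 repression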
DAX1 inh-2 – DAX1 (NR0B1) inhibition, primary screen; HEK293T StAR-luciferase reporter, SF-1/DAX-1 repression relief; inhibition, % at 6.8 µM; 370,000 compounds, 1.1% hits; AID 652010;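 active = inhibition above the mean over all tested compounds plus 3 SD, cut at about 3.6% in these data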;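 also: 0% = DAX-1 cells with DMSO and 100% = cells lacking DAX-1 with DMSO; higher inhibition means more luminescence from relief of DAX-1 repression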
hcDAF-12 act – activators of H. contortus DAF-12 nuclear receptor; activation, % at 6.8 µM; AID 652067; HEK293 hcDAF-12 lit1-tk-luc reporter, luminescence; 0% DMSO, 100% Δ7-dafachronic acid; 370,000 compounds, 1.4% hits;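 active = activation above the mean of all tested compounds plus 3 SD, cut at about 5.5% in these data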;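 also: 100% = response to 3 µM Δ7-dafachronic acid high control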
ssDAF12 agonist – S. stercoralis DAF-12 activation, primary screen | HEK293 ssDAF-12/GRIP1 lit1-tk-luc reporter, luminescence; % of 3 µM dafachronic acid response | activation, % at 6.8 µM | 370,000 compounds, 1% hits | AID 652126;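 active = activation above the mean over all tested compounds plus 3 SD, cut at about 0.9% in these data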;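 also: 0% = DMSO-only wells and 100% = 3 µM delta7-dafachronic acid wells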
SMARCA2 act – increases SMARCA2 function in MMTV reporter cells | MG213 cells, MMTV-luciferase reporter, dexamethasone, overnight | activation, % at 9.1 µM | 370,000 compounds, 1% hits; in the data active = activation above about 7.8%;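 also: 0% = vehicle wells and 100% = reference activator wells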
LXR ag – activates human LXR-beta, counter-screen for hcDAF-12 agonists. 3,400 tested, under 10 active. HEK293 Gal4-LXR tk-luc reporter, luminescence, 24 h; normalized: DMSO 0%, positive control 100%. activation, % at 6.8 µM. shares compounds with hcDAF-12 act;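 active = mean percent activation of the reporter above a cutoff set as the average over tested compounds plus their standard deviation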
Target sequence (P55055 whole entry, looked up, the tested form may be a part): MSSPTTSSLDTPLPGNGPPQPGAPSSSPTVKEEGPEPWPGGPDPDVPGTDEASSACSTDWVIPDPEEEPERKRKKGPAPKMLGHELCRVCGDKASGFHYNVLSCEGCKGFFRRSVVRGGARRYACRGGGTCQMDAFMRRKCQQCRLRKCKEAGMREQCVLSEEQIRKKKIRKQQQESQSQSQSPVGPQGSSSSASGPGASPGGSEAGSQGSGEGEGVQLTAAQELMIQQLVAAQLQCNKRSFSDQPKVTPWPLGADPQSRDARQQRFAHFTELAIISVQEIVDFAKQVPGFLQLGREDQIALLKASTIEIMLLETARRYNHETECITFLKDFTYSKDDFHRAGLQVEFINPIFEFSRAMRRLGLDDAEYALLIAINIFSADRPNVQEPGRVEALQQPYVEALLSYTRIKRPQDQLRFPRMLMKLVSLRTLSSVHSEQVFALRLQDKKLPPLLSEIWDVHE
hcDAF12 ag – confirmation of H. contortus DAF-12 agonists. shares compounds with hcDAF-12 act. HEK293 hcDAF-12 lit1-tk-luc reporter, luminescence; % of Δ7-dafachronic acid response. activation, % at 6.8 µM. 3,400 compounds, 61% hits;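 active = mean activation across triplicate tests above the threshold derived from the earlier primary screen, cut at about 5.5% in these data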;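 also: 0% = DMSO only wells and 100% = 3 µM Δ7-dafachronic acid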
* marks the source's active call; other numbers are inactive results; . = no result shown.

SMILES	hgDAF-12 ag	DAX1 inh-1	DAX1 inh-2	hcDAF-12 act	ssDAF12 agonist	SMARCA2 act	LXR ag	hcDAF12 ag
O=C(NCCN1CCC2(CC1)C(=O)NCN2c1ccccc1)c1cccc(F)c1	0	.	2	1	-1	-2	.	.
CC1C2Cc3ccc(O)cc3C1(C)CCN2CC1CC1 (stereo unspecified)	-5	.	2	0	-1	-3	.	.
Nc1ccccc1N=Cc1c(O)n(CCC2=CCCCC2)c(=O)[nH]c1=O	11*	3	3	9.6*	1	1	0	1
COc1ccc2nc(-c3ccc(CN4CCC(n5c(=O)[nH]c6cc(Cl)ccc65)CC4)cc3)c(-c3ccccc3)nc2c1	0	.	-2	-3	-2	6	.	.
O=C(NCCN1CCC2(CC1)C(=O)NCN2c1ccccc1)c1ccc(F)cc1	2	.	0	-2	-1	-3	.	.
CN(C)c1ccc2c(c1)N=C(c1ccco1)OP2(=S)N1CCOCC1 (stereo unspecified)	4	0	1	7.6*	1.9*	0	0	2
O=C(NCCN1CCC2(CC1)C(=O)NCN2c1ccccc1)c1ccc(Cl)cc1	0	.	0	-1	-1	6	.	.
O=C(Cc1ccc(N(CCCl)CCCl)cc1)NC(Cc1ccc(Cl)cc1)C(=O)O (stereo unspecified)	1	2	0	-2	-1	0	.	.
CCCCn1c(=O)c(C(=O)Nc2ccccc2)c(O)c2ccccc21	2	1	0	7.1*	0	-3	0	7.6*
O=Cc1c(C(=O)O)n(Cc2ccccc2F)c2ccccc12	0	1	0	7.9*	0	1	0	5
O=C(N/N=C/c1c(O)n(CCC2=CCCCC2)c(=O)[nH]c1=O)c1ccccc1	7	0	2	2	0	3	.	.
CSc1ccc(C(=O)C2CCCN(Cc3cc4ccccc4[nH]3)C2)cc1 (stereo unspecified)	0	0	0	6.7*	1	0	0	6
Clc1ccccc1Nc1ncnc(-n2cccc2)n1	13*	3	2	11*	1	4	1	9.2*
OC(CN1CCCCC1)c1c[nH]c2ccccc12 (stereo unspecified)	0	2	0	8.0*	0	-3	0	4
c1ccc2sc(NC3=NCCN3)nc2c1	7	2	1	9.3*	0	5	1	7.2*
COc1ccc(P2(=O)Nc3ccccc3N2)cc1	6	0	2	8.0*	1.4*	1	1	5
Cc1cccc(N=Nc2ccc(N(C)C)cc2)c1	13*	1	3	8.7*	1.0*	1	2	5
Cc1ccccc1-n1c(O)c(/C=C2/C(c3ccccc3)=Nc3ccccc32)c(=O)[nH]c1=O	0	-1	-2	1	-1	3	.	.
COc1ccc2nc(NC3=NCCN3)sc2c1	12*	3	3	10*	1.0*	4	1	7.4*
CCN1C(=O)N(CC)C(=O)C2(Cc3ccccc3N3CCN(c4ccccc4)CC32)C1=O (stereo unspecified)	10	.	1	8.7*	0	-1	0	3
c1ccc(Cn2nnnc2C2CN=C(c3ccccc3)c3ccccc3N2)cc1 (stereo unspecified)	-1	.	0	0	-1	-3	.	.
CCn1c(O)c(C=Nc2cc(Cl)ccc2Cl)c(=O)n(CC)c1=O	3	0	0	6.8*	0	-1	0	1
O=C(N/N=C/c1c(O)n(C2CCCCC2)c(=S)[nH]c1=O)c1ccccc1O	0	1	0	-1	-1	-1	.	.
C=CCn1c(O)c(/C=C2\C=Nc3ccccc32)c(=O)[nH]c1=O	1	.	0	6.7*	0	-2	0	5
CC[C@]12CCN(CC3(O)CC3)[C@H](Cc3ccc(O)cc31)C2(C)C	1	.	1	0	0	0	.	.
